In all, about 25,000 sequences were measured (“ln(normalized median fluorescence intensity)”: median about 7.1, highest 2% from about 10 on). The list comes from a sample in which the highest values are over-represented; it also holds similar and randomly drawn sequences.
Test system: PfSIP2 AP2 domain 1 (GST-tagged)
Experiment: gcPBM binding intensity (ln(normalized median fluorescence intensity)); higher = stronger DNA binding
Outline: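 Plasmodium falciparum DNA-binding domains carrying a GST tag were expressed in E. coli and applied for 1 h, at about 25 μg on average, to an Agilent 4 × 180k array. The array held primer-extended double-stranded 36-bp intergenic genomic probes together with negative controls, and binding took place in 1× PBS with 1% milk, 0.2 mg/ml BSA, 0.5% salmon testes DNA and 0.03% Triton X-100. An Alexa488 anti-GST antibody detected bound protein, and the array was scanned at 488 nm. Binding intensity is taken as the highest Masliner-normalised natural-log median intensity across replicate spots of either probe orientation.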

Row | Sequence | gcPBM binding intensity (ln)
1 | AGAATATCAAAATAAAGTACATTTATTATATATATG [XGTACX_site7100] | 7.15
2 | AATTGAATAAATTAAACATGCACAGATGTTCTATTT [TGCATGCA_site692] | 6.89
3 | AAAAAAAAAACAAATACACACGCACCCAAAAAAAAA [CACACA_site8166] | 10.1
4 | ACTTTAACCTGAACGGTGCATAAAATTTTGGCATTA | 10.8
5 | CAAAAAAAAAAAAAAACACACATTAAATTATAAAGA [CACACA_site2613] | 6.77
6 | TTTATTTTATCATTTGCACACGCACGCCCACATAAA [CACACA_site353] | 7.85
7 | CAAATATATATTTATTGTACATATTGTTTATATGGT [XGTACX_site5246] | 7.14
8 | GTTAGGATAGATTAGACATGCACATAAATGCACTTC [TGCATGCA_site561] | 11
9 | TGAAATTTTATTAATGTGCACATATATTTATTGTTC | 8.56
10 | AGATATTATAATTAATGTACAAAAAGAAAAAATAGA [XGTACX_site8964] | 7.04
11 | GAAAAATTTAATTATTGTACGTTTCATCTATATTTA [XGTACX_site414] | 6.91
12 | ATTTTCACCTGAACGGTGCATATTTAATTTTAGGTT | 10.5
13 | TAAAAAATTAATAAAGTGCATAAATATTACAATATT | 8.14
14 | TTTAATTTTTATATAACACACATATTGTAATTATGT [CACACA_site4566] | 6.97
15 | GCATTATTATATATTTGTACATATTTTTTTTTAAAA [XGTACX_site5436] | 7.3
16 | AAAAGTAACAAAGCTACACACATTTAAATAAACATA [CACACA_site1421] | 6.94
17 | TAAAATATTTCAAAGGTGCAATGATAATTTAAGACG [GTGCAC_site9609] | 10.4
18 | AAAAAAAAAAAAGATACACACAAAAATGGATATATA [CACACA_site7069] | 6.77
19 | CAATTAAACAATTAAACATGCAAAATGATATAATAA [TGCATGCA_site240] | 6.79
20 | GTGTAATATGAAATGTGTACACACGCACACACAAAA [XGTACX_site6180] | 7.6
21 | AATATTTGTTAAAGAGGTACACCATTTGGTAGGGAA [XGTACX_site2165] | 7.06
22 | GCATATTTTATAATTTTACACACCATATAAAATAAT [CACACA_site8904] | 7.2
23 | TTTTTTTTCAATGGTTGTACAAAGTAAAACAACAAA [XGTACX_site1582] | 7.2
24 | ATAATAAAAAAAAATGCACACATATATATATATATA [CACACA_site8766] | 9.29

Row | Sequence | gcPBM binding intensity (ln)
25 | TGTATATGTGAAGCAAGGGATGCGGCAGACATAACA [CACACA_negctrl_site1339] | 7.07
26 | AGACAATTTTTTAGTACACACATATAGATATATAAA [CACACA_site6832] | 7.39
27 | CCATGTAGTGAATAGGTGCATATCAAAAAAAAAAAA | 11
28 | TTTTATAATCATAATAGTACTTTTTCTTTTTCACAT [XGTACX_site5017] | 6.7
29 | AATGTACCCACACCCACACACAAACAAATATATATA [CACACA_site2751] | 7.47
30 | TATGTATGTTAGTGTGCACACATAAATATTATATAT [CACACA_site9121] | 9.26
31 | CTTAAATTAATTTGGGTGCATATATTTGTACACATT [GTGCAC_site9948] | 10.9
32 | ATTATGTACAAAATGGTGCAATATTATACATATATA [GTGCAC_site9468] | 10.4
33 | ATTTTGTGTAGTGATGCATGTTATATATATATTTGA [TGCATGCA_site422] | 7.33
34 | ATAAATAAATTTATACGTACACATAATATATATATA [XGTACX_site4634] | 8.89
35 | TTAATATAATTAAAATGTACTTATTTGTAAACATTA [XGTACX_site6313] | 6.78
36 | TACCACATCGGTAAATGTACTTATAAAAAAAAAAAA [XGTACX_site3364] | 6.83
37 | ATTTTATTTTATTAAGTGCAAAAAAAAAAAAAGAAA | 8.24
38 | ATATCAATTTTTGGTGGTACGTAGGAAGTTTCAGAA [XGTACX_site6881] | 7.4
39 | AAACTCAACTTATATACACACAATCTTTTTTTTTTA [CACACA_site29] | 6.8
40 | TTAATATTGTATCCAAGTACACAAATTATTATATTT [XGTACX_site8067] | 7.11
41 | TATTTTCTCGTTTGCATGCACCTTATTTTATGTGGT [GTGCAC_site9470] | 10.8
42 | TAAATATATAAATACACACAAACATACATATATATA [CACACA_site4050] | 7.55
43 | GCACAAATATATATATATATATATATATATATATAT [GTGCAC_negctrl_site661] | 9.36
44 | ATATCATTTTCCTGCACACATAAATTTATATAATAT [CACACA_site1048] | 7.82
45 | ATATATATATATATAGTGCATAATGTTTTAATAGAT | 9.54
46 | CATATTTACTATCACACACACGATATATATAAATAT [CACACA_site1241] | 7.25
47 | ATATGCACTCATTGTGCACACGCATATTACGAAAAG [CACACA_site2637] | 11

— the supplement of paper PMC11417369
